“And” between values parts separate entries of the source, which are not always exact repeats. Equal values may be shown once. Results filed as inconclusive are left out. The source holds several records for some structures; these can differ, active in one and inactive in another. Unmarked numbers belong to inactive results. The source made the active and inactive calls. The call rests on the fitted dose curve; in most records, active means well fitted cell-killing curve with a large enough effect in the repeat runs; inconclusive means weak or mixed curves, or effect the other way; inactive means flat fitted curve, though single readings scatter.
assay: qHTS RealTime-Glo MT Cell Viability Assay in HEK293 cells - 40 hour (AID 1224874); details: RealTime-Glo luminescence; max response: hits give low values; further: nearly all actives have a fitted effect of over 50% in size
Text: U.S. Tox21 Program National Center for Advancing Translational Sciences [NCATS] NIH Chemical Genomics Center [NCGC] U.S. Environmental Protection Agency [EPA] National Institutes of Environmental Health Sciences [NIEHS] National Toxicology Program [NTP] U.S. Food and Drug Administration [FDA] Tox21 Assay Overview: Measure of cell viability is critical in the cell-base assay. Analysis of cell viability is necessary for the characterization of cell responses to cytotoxic drugs and environmental stress. A RealTime-Glo MT Cell Viability Assay to monitor cell viability in real time of continues cell culture during 40 hours of compound treatment was used to screen Tox21 10K library compounds in Hek293 cells. The RealTime-Glo MT Cell Viability Assay is a nonlytic, homogeneous, bioluminescent method to measure cell viability in real time using a simple, plate-based method. The assay involves adding NanoLuc luciferase and a cell-permeant prosubstrate to cells in culture. Viable cells reduce the proprietary prosubstrate to generate a substrate for NanoLuc luciferase. This substrate diffuses from cells into the surrounding culture medium, where it is rapidly used by the NanoLuc Enzyme to produce a luminescent signal. The signal correlates with the number of viable cells, making the assay well suited for cytotoxicity studies.
Tox21 Assay Protocol Summary: The mixture of Hek293 cell suspension and reagents were dispensed at 600cells/6 ul/well in 1536-well tissue culture treated black solid bottom plates using a Multidrop dispenser. After the assay plates were incubated at a 37 C/5% CO2 incubator for 5 hours, 23 nL of compounds dissolved in DMSO, positive and negative controls was transferred to the assay plate by a pintool work station. The plates were incubated at 37 C for 40 hours. The luminescence intensity were measured at 0h, 8h, 16h, 24h, 32h and 40h time points using ViewLux plate reader during compound treatment.
On the % scale 0 is the no-effect control and ±100 the full control effect; potency means the concentration at half of the fitted maximal effect.

Row | Structure (SMILES) | max response | Potency
1 | Nc1ncnc2nc[nH]c12 | 0.881% and 2.65% | 
2 | C[Si](C)(C)O[Si](C)(C)C | -0.246% and 0.761% | 
3 | OC[C@H]1O[C@@H]2O[C@H]3[C@H](O)[C@@H](O)[C@@H](O[C@H]4[C@H](O)[C@@H](O)[C@@H](O[C@H]5[C@H](O)[C@@H](O)[C@@H](O[C@H]6[C@H](O)[C@@H](O)[C@@H](O[C@H]7[C@H](O)[C@@H](O)[C@@H](O[C@H]8[C@H](O)[C@@H](O)[C@@H](O[C@H]1[C@H](O)[C@H]2O)O[C@@H]8CO)O[C@@H]7CO)O[C@@H]6CO)O[C@@H]5CO)O[C@@H]4CO)O[C@@H]3CO | 3.33% | 
4 | O=P(O)(O)O | -1.49% and 1.49% | 
5 | O=C(/C=C/c1ccccc1)OCc1ccccc1 | 1.15% and -0.532% | 
6 | CCCCCCCCCC(=O)OC | 7.54% and -2.85% | 
7 | CCCCc1oc2ccccc2c1C(=O)c1cc(I)c(OCCN(CC)CC)c(I)c1 |  | 34.9 µM (active) and 23.9 µM (active)
8 | O=c1oc(=O)c2cc3c(=O)oc(=O)c3cc12 | 5.31% and 2.56% | 
9 | Cn1cnc([N+](=O)[O-])c1Sc1ncnc2nc[nH]c12 |  | 20.5 µM (active) and 21.3 µM (active)
10 | Cc1cc2nc3c(=O)[nH]c(=O)nc-3n(C[C@H](O)[C@H](O)[C@H](O)CO)c2cc1C | -7.07% and -0.427% and -0.0783% | 
11 | CCCCNS(=O)(=O)c1ccccc1 | -5.06% | 4.36 µM (active)
12 | CCCC(=O)O | 23.6% and 12.6% | 
13 | C=CC(C)(CCC=C(C)C)OC(C)=O (stereo not given) | 4.78% and 0.789% | 
14 | COc1cccc2c1C(=O)c1c(O)c3c(c(O)c1C2=O)C[C@@](O)(C(=O)CO)C[C@@H]3O[C@H]1C[C@H](N)[C@H](O)[C@H](C)O1 |  | 97.6 nM (active) and 190 nM (active)
15 | O=C(c1ccccc1)c1ccc(O)cc1O | -11.1% and -19.8% | 
16 | COC(=O)Nc1nc2ccc(S(=O)c3ccccc3)cc2[nH]1 (stereo not given) |  | 0.756 µM (active)
17 | Nc1ccc(S(=O)(=O)Nc2cnc3ccccc3n2)cc1 | -2.7% and 1.7% | 
18 | Nc1ccc(Cl)cc1Cl | 8.67% and 2.84% | 
19 | c1ccc2cc(Nc3ccc(Nc4ccc5ccccc5c4)cc3)ccc2c1 | 5.1% and 1.69% | 

Row | Structure (SMILES) | max response | Potency
20 | CCCc1c(OCCCCc2nn[nH]n2)ccc(C(C)=O)c1O | 0.608% and 1.1% | 
21 | COc1ccc(C(=O)CC(=O)c2ccc(C(C)(C)C)cc2)cc1 | -14% | 29.6 µM (active)
22 | S=C(NC1CCCCC1)NC1CCCCC1 |  | 17 µM (active) and 21.9 µM (active)
23 | O=CCc1ccccc1 | 1.86% and -0.86% | 
24 | Cc1c(OCC(F)(F)F)ccnc1CS(=O)c1nc2ccccc2[nH]1 (stereo not given) |  | 21.9 µM (active) and 10.7 µM (active)
25 | CCCCC/C=C/C=C/C=O | -25% | 
26 | O=C(/C=C/C=C/c1ccc2c(c1)OCO2)N1CCCCC1 |  | 55.1 µM (active)
27 | CC(C(=O)O)c1cccc(C(=O)c2ccccc2)c1 (stereo not given) | 9.55% and 2.14% | 
28 | CNCCCC12CCC(c3ccccc31)c1ccccc12 |  | 49 µM (active) and 23.9 µM (active)
29 | O=C(O)c1ccccc1Nc1cccc(C(F)(F)F)c1 | -19.7% and -3.43% | 
30 | CC(C)=CCC/C(C)=C\CO | 0.916% and 13.7% | 
31 | COC(=O)C1=C(C)NC(C)=C(C(=O)OCCN(C)Cc2ccccc2)C1c1cccc([N+](=O)[O-])c1 (stereo not given) |  | 24.4 µM (active) and 16.9 µM (active)
32 | COc1cc([C@@H]2c3cc4c(cc3[C@H](O)[C@H]3COC(=O)[C@H]23)OCO4)cc(OC)c1OC |  | 0.0489 µM (active)
33 | CCOCCOCCO | 10.2% and 7.38% | 
34 | Cc1ccc(C(=O)c2cc(O)c(O)c([N+](=O)[O-])c2)cc1 |  | 49 µM (active)
35 | c1ccc2c(c1)c1cccc3ccc4cccc2c4c31 | -16.2% | 19.5 µM (active)
36 | O=C(Nc1ccc(Cl)cc1)Nc1ccc(Cl)c(Cl)c1 |  | 4.34 µM (active) and 3.89 µM (active) and 3.01 µM (active)
37 | O=Cc1ccccc1O | 3.18% and 0.0852% | 
